For experiment [1], the target named is Luciferin 4-monooxygenase (Photinus pyralis) (UniProt P08659). Briefly: qHTS assay to identify small molecule inhibitors of firefly luciferase (AID 1224835). Note: nearly all actives have a fitted effect of over 25% in size. The method, boiled down:
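Biochemical qHTS: compounds run as interplate titrations against purified firefly enzyme, with D-luciferin and ATP each at its KM concentration. Light output recorded by CCD imaging.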

Experiment [2] is described as follows: qHTS assay to identify small molecule agonists of the constitutive androstane receptor (CAR) signaling pathway - cell viability counter screen (AID 1224836). Note: nearly all actives have a fitted effect of over 45% in size. An outline of the steps:
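HepG2 cells stably carrying hCAR and a CYP2B6-2.2kb reporter; 15-concentration compounds plus PK11195 (final 0.75 uM), 23 hr at 37 C/5% CO2. Viability read by CellTiter-Fluor fluorescence.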

A short description of experiment [3]: qHTS assay to identify small molecule agonists of the estrogen related receptor signaling pathway with the pleiotropic PPARgamma coactivator (PGC) from Tox21 10K library (AID 1224842). Note: nearly all actives have a fitted effect of over 15% in size. An outline of the steps: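 PGC/ERR reporter cell line, 2,000 cells per well, incubated 6 h at 37 C before 23 nL compound in DMSO was added. After 18 h at 37 C, One-Glo luminescence read following 30 min at room temperature.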

Experiment [4] in a line: qHTS assay to identify small molecule agonists of the hypoxia (HIF-1) signaling pathway - cell viability counter screen (AID 1224844; calls by dose curve; note: nearly all actives have a fitted effect of over 50% in size). An outline of the steps:
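Luminescent ATP content (CellTiter-Glo, 30 min, room temperature) served as the viability measure in HRE-bla ME-180 cells exposed to compounds for 17 hrs in low-serum medium (0.5% dialyzed FBS).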
In general terms: qHTS replaces the single test concentration by a dilution series.

Experiment [5] is described as follows: qHTS assay to identify small molecule agonists of H2AX (AID 1224845; active = well fitted activation curve with a large enough effect in the signal ratio in the repeat runs, not every such curve was filed as active; the % refers to the signal ratio). An outline of the steps: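 Wild-type CHO-K1 cells, plated overnight, exposed 3hr at 37C to 15 concentrations (0.76% DMSO final). Lysed, then HTRF anti-pH2AX (S139) cryptate and anti-H2AX-d2 antibodies, 24 hr room temperature; 665/620 nm emission read.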
A short description of experiment [6]: qHTS assay to identify small molecule agonists of the hypoxia (HIF-1) signaling pathway (AID 1224846; active = well fitted activation curve with a large enough effect in the signal ratio in the repeat runs, not every such curve was filed as active; the % refers to the signal ratio). An outline of the steps:
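Measured by blue/green FRET after loading CCF4-AM: beta-lactamase expressed from a hypoxia response element in ME-180 cells. Test agents were delivered in DMSO and left 17 hrs; cells had been plated 5 hrs earlier in low-serum (0.5% dialyzed FBS) medium.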

Experiment [7] can be described thus: qHTS assay to identify small molecule agonists of H2AX - cell viability counter screen (AID 1224847; calls by dose curve; note: top concentration of the series differs between compounds; nearly all actives have a fitted effect of over 30% in size). The method, boiled down:
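CHO-K1 cells plated overnight at 37C, then exposed 3 h at 37C to compounds at 15 concentrations (0.76% DMSO final). Viability by CellTiter-Glo luminescence after 30 min at room temperature.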

Experiment [8] is described as follows: qHTS assay to identify small molecule antagonists of the estrogen related receptor (ERR) signaling pathway from Tox21 library (AID 1224848). Note: nearly all actives have a fitted effect of over 50% in size. An outline of the steps:
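Luminescent reporter read-out (ONE-Glo) from NTP's ERR cell line after 18 h treatment at 37 C with DMSO-dissolved Tox21 compounds; cells pre-plated 6 h beforehand at 2,000 per well.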

Experiment [9] can be described thus: qHTS assay to identify small molecule agonists of the estrogen related receptor (ERR) signaling pathway from Tox21 library (AID 1224849; calls by dose curve; note: nearly all actives have a fitted effect of over 15% in size). Conditions: ERR reporter cell line, ONE-Glo luciferase, 18 h. The method, boiled down:
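We plated ERR reporter cells, waited 6 h, added compounds in DMSO by pin tool and incubated them 18 h at 37 C. ONE-Glo was then added and luminescence read after 30 min.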

Experiment [10] can be described thus: qHTS RealTime-Glo MT Cell Viability Assay in HepG2 cells - 24 hour (AID 1224867). Note: nearly all actives have a fitted effect of over 50% in size. The method, boiled down:
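Viability was tracked continuously by NanoLuc luminescence from prosubstrate reduced by living HepG2 cells, at successive time points over 40 h of compound exposure. Cells with reagent were preincubated 5 h at 37 °C before compound addition.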

A short description of experiment [11]: A CellTox Green Cytotoxicity Assay to monitor cytotoxicity in HEK293 cells - 0 hour (AID 1224869). Note: nearly all actives have a fitted effect of over 50% in size. The method, boiled down:
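Each value comes from one timepoint of a single continuous run in which HEK293 cells with CellTox Green were exposed to compound for up to 40 h at 37 C, dye fluorescence rising with cell death.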

Experiment [12] in a line: qHTS RealTime-Glo MT Cell Viability Assay in HepG2 cells - 40 hour (AID 1224870). Note: nearly all actives have a fitted effect of over 50% in size. An outline of the steps: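 HepG2 cells (600/well) mixed with RealTime-Glo MT reagent, settled 5 h at 37 C/5% CO2 before compound addition. Nonlytic NanoLuc luminescence from viable-cell prosubstrate reduction read repeatedly during 40 h treatment at 37 C.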
Experiment [13] in a line: qHTS assay to identify small molecule antagonists of the estrogen related receptor (ERR) signaling pathway from Tox21 library - cell viability counter screen (AID 1224834). Note: nearly all actives have a fitted effect of over 30% in size. An outline of the steps: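 Viability readout (CellTiter-Fluor fluorescence, 30 min at 37 C) multiplexed with the ERR assay; cells treated 17.5 h at 37 C with compounds delivered in DMSO.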
In experiment [14] the target is Nuclear receptor subfamily 1 group I member 3 (Homo sapiens) (UniProt Q14994). The experiment can be described thus: qHTS assay to identify small molecule antagonists of the constitutive androstane receptor (CAR) signaling pathway (AID 1224838).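 Note: HepG2 cells stably expressing hCAR with CYP2B6 luciferase reporter stimulated by CITCO; nearly all actives have a fitted effect of over 40% in size.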 The method, boiled down: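 Quantitative HTS in double-stable HepG2-CYP2B6-hCAR cells. After 4 h plating, cells get compound (15 concentrations) and CITCO at 50 nM final, incubate 24 h at 37 C, then ONE-Glo luminescence is read.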
Sequence of Nuclear receptor subfamily 1 group I member 3 (Homo sapiens) (Q14994 whole entry, looked up): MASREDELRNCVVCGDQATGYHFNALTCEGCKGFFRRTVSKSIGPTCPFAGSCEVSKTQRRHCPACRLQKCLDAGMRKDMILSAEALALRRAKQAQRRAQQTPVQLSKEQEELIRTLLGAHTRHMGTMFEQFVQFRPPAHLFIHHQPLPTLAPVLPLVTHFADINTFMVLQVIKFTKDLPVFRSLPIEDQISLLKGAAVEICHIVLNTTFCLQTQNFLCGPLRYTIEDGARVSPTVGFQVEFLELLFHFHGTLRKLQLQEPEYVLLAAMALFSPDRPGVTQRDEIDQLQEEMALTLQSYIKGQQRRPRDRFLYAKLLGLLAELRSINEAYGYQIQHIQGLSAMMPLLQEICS

Experiment [15] is described as follows: qHTS assay to identify small molecule antagonists of the estrogen related receptor signaling pathway with the pleiotropic PPARgamma coactivator (PGC) from Tox21 10K library - cell viability counter screen (AID 1224840; active = well fitted cell-killing curve with a large enough effect in the repeat runs, not every such curve was filed as active; note: nearly all actives have a fitted effect of over 40% in size). An outline of the steps:
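Compounds in DMSO, alongside positive and negative controls, were pinned onto PGC/ERR cells (2,000 per well). Exposure lasted 17.5 hours at 37 C, followed by a 30-minute CellTiter-Fluor incubation and fluorescence reading.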

Experiment [16] is described as follows: qHTS assay to identify small molecule antagonists of the estrogen related receptor signaling pathway with the pleiotropic PPARgamma coactivator (PGC) from Tox21 10K library (AID 1224841; call rule not given here). An outline of the steps:
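Compound exposure ran 18 hours at 37 C in PGC/ERR cells (2,000/well) that had first rested 6 hours in a 37 C/5% CO2 incubator. Luciferase activity was then detected with One-Glo after a 30-minute room-temperature step.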

Experiment [17] in a line: qHTS RealTime-Glo MT Cell Viability Assay in HEK293 cells - 32 hour (AID 1224868). An outline of the steps: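 Viability tracked continuously by luminescence as live cells reduce a prosubstrate for NanoLuc; HEK293 cells preincubated 5 h, compound-treated at 37 C, and read at 0, 8, 16, 24, 32 and 40 h.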
In experiment [18] the target is Nuclear receptor subfamily 1 group I member 3 (Homo sapiens) (UniProt Q14994). The experiment can be described thus: qHTS assay to identify small molecule agonists of the constitutive androstane receptor (CAR) signaling pathway (AID 1224839).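 For activation: HepG2 cells stably carrying human CAR and a CYP2B6 luciferase reporter.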 Note: nearly all actives have a fitted effect of over 15% in size. Note: potency is the fitted concentration of half-maximal effect. The method, boiled down:
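HepG2 cells stably co-transfected with hCAR and a CYP2B6-2.2kb luciferase reporter; compounds at 15 concentrations with 0.75 uM PK11195 present. After 24 hr at 37 C, luciferase read by ONE-Glo luminescence.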

Experiment [19] concerns the target Thyrotropin receptor (Homo sapiens) (UniProt P16473). The experiment can be described thus: qHTS assay to identify small molecule agonists of the thyroid stimulating hormone receptor (TSHR) signaling pathway (AID 1224843; calls by dose curve; note: nearly all actives have a fitted effect of over 45% in size; note: potency is the fitted concentration of half-maximal effect). The method, boiled down: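 Steps: seed 800 TSHR-HEK293 cells per well; add test compound and hold 30 min at ambient temperature; dispense cAMP-d2 then anti-cAMP cryptate; incubate 1 h at ambient; measure fluorescence intensity.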

Experiment [20] in a line: qHTS assay to identify small molecule antagonists of the constitutive androstane receptor (CAR) signaling pathway - cell viability counter screen (AID 1224837). Note: nearly all actives have a fitted effect of over 45% in size. An outline of the steps:
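Fluorescence from CellTiter-Fluor served as the viability signal. Human hepatoma HepG2 cells stably bearing hCAR and CYP2B6-2.2kb received compound plus CITCO (50 nM final) for 23 hr.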

Values joined by “and” are separate entries in the source; they are usually repeats but may differ in a detail not shown here. Equal entries are not always repeated. Values without a mark were called inactive. Results filed as inconclusive are left out. Active and inactive are the calls of the source. Unless noted, calls come from the whole dose curve; as a rule, active = well fitted curve in the direction sought with a large enough effect in the repeat runs; inconclusive = weak or mixed curves; inactive = no such curve, though single readings can be large; an effect the other way counts as inactive or inconclusive.
% is set by controls: 0 for no effect and ±100 for the full control effect.

Sequence of Thyrotropin receptor (Homo sapiens) (P16473 whole entry, looked up): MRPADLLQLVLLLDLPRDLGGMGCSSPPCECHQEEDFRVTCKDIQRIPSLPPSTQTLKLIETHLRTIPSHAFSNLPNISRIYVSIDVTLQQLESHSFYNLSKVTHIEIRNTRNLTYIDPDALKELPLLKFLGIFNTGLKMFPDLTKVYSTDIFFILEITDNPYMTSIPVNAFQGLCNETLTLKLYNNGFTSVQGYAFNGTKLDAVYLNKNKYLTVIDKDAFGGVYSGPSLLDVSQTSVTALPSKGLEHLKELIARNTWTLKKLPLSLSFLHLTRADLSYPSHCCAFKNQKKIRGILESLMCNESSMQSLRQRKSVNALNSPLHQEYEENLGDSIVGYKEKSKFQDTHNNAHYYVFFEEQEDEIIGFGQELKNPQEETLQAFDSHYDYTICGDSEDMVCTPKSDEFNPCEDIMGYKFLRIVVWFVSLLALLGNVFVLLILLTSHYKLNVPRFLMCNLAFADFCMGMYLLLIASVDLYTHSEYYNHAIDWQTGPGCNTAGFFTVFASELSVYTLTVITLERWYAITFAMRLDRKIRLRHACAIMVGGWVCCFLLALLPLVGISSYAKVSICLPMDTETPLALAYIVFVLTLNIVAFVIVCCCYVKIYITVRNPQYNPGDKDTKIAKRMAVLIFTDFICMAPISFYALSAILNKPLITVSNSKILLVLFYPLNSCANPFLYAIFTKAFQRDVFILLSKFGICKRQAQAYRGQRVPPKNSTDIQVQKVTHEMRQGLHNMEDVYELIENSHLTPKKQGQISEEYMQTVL
Sequence of Luciferin 4-monooxygenase (Photinus pyralis) (P08659 whole entry, looked up): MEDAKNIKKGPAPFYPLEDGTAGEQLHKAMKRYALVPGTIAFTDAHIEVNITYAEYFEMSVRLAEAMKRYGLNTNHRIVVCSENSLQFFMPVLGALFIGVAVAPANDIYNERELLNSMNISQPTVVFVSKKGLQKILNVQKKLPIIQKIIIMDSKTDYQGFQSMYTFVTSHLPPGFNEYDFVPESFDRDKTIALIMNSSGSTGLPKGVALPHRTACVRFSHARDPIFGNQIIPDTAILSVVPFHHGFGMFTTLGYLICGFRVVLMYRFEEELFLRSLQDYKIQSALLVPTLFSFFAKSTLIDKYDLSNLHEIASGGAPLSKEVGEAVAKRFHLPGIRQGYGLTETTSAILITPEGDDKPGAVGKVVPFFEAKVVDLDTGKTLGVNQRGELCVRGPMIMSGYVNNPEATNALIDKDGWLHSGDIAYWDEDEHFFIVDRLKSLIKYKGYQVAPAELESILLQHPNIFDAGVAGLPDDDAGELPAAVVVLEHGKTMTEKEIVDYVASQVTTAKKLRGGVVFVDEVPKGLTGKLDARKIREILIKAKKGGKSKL

Turning to `COc1cc(CC(C)N)c(OC)cc1Br` (stereo not given), the Potency entry in experiment [1], in experiment [2], in experiment [3], in [4], in experiment [5] and in experiment [7] was “inactive” each time. Besides, the Potency entry in experiment [8], in [10], in experiment [11] and in experiment [12] was “inactive” in each case. The result in experiment [6] was inactive. Further, the activity change, positive = activation in experiment [9] (at 92.4 µM (top of the series)) was -12.2%.

With `Clc1ccc(Cl)c(Cl)c1`, the Potency result in experiment [13], in [2], in experiment [14], in experiment [15], in experiment [16] and in experiment [3] was “inactive” each time. In addition, the Potency result in experiment [4], in experiment [5], in experiment [7], in [8], in experiment [10] and in experiment [17] was “inactive” throughout. Moreover, the Potency entry in [11] and in experiment [12] was “inactive” in each case. The outcome in experiment [6] was inactive. In addition, in experiment [9] (at 92.4 µM (top of the series)), the activity change, positive = activation was -0.809% and 5.15%.

Turning to `CC(C)(C)NCC(O)c1cc(Cl)c(N)c(C(F)(F)F)c1` (stereo not given), the Potency result in experiment [1], in experiment [18], in experiment [15], in experiment [16], in [3] and in experiment [5] was “inactive” each time. Further, the Potency entry in [7], in experiment [8], in [10], in experiment [17], in experiment [11] and in experiment [12] was “inactive” each time. Also, in [19], the Potency was 0.0021 µM (active). Besides, in experiment [6], the outcome was inactive. In addition, the activity change, positive = activation in experiment [9] (at 42.5 µM (top of the series)) is -0.267%.

Regarding `O=C(Cc1ccccc1)OCCc1ccccc1`, the Potency entry in experiment [13], in [20], in [15], in [16], in experiment [3] and in [4] was “inactive” in each case. The Potency result in experiment [5], in experiment [7], in experiment [8], in experiment [10], in experiment [17] and in experiment [11] was “inactive” each time. The Potency entry in [12] is “inactive”. In [6], the molecule was called inactive. Further, the activity change, positive = activation in [9] (at 92.4 µM (top of the series)) is -0.535%.

For the molecule `C[C@H](N)[C@H](O)c1ccc(O)c(O)c1`, the Potency result in experiment [13], in experiment [20], in [14], in experiment [18], in [16] and in [3] was “inactive” throughout. The Potency result in experiment [4], in experiment [7], in [8], in experiment [10], in experiment [17] and in experiment [12] was “inactive” throughout.

With `CC(C)c1ccc(NC(=O)N(C)C)cc1`, the Potency result in experiment [2], in experiment [20], in experiment [14], in experiment [15], in experiment [16] and in experiment [19] was “inactive” in each case. Besides, the Potency entry in [4], in experiment [5], in experiment [8], in experiment [10], in experiment [17] and in experiment [12] was “inactive” throughout. The Potency in experiment [18] is 48.5 µM (active). Moreover, the call in [6] was inactive. For the same molecule, the activity change, positive = activation in experiment [9] (at 92.4 µM (top of the series)) is 33.4% (active).

The values are drawn from PubChem BioAssay (Tox21).
